Drawing on the supplement of paper PMC4709259, this text covers cell count for nine compounds.

Structures can show the parent of a compound that is named as a salt. ± gives the standard deviation.

In the experiment the test system is Jurkat. The experiment can be described thus: cell count relative to DMSO control (fraction of control); higher = more cells (less growth inhibition). The following applies: 48 h.
Turning to `O=c1[nH]c(=O)n([C@H]2C[C@H](O)[C@@H](CO)O2)cc1I` [Idoxuridine] (concentration: 25 µM), the cell count stood at 0.235 ± 0.062.
For `CC12CC3CC(C)(C1)CC(N)(C3)C2` [Memantine·HCl] (concentration: 25 µM), the cell count was 0.797 ± 0.017.
In the case of `CC1=C(CC(=O)O)c2cc(F)ccc2/C1=C\c1ccc([S+](C)[O-])cc1` (centres undefined) [Sulindac] (concentration: 25 µM) it was 0.782 ± 0.083; in that of `CC(c1cc2ccccc2s1)N(O)C(N)=O` (centres undefined) [Zileuton] (concentration: 25 µM), 0.839 ± 0.068.
Compound `CC1(C)O[C@@H]2C[C@H]3[C@@H]4CCC5=CC(=O)CC[C@]5(C)[C@@]4(F)[C@@H](O)C[C@]3(C)[C@]2(C(=O)CCl)O1` [Halcinonide] (concentration: 25 µM) gave a cell count of 0.883 ± 0.12.
`CO[C@@]1(NC(=O)Cc2cccs2)C(=O)N2C(C(=O)O)=C(COC(N)=O)CS[C@@H]21` [Cefoxitin·Na] (concentration: 25 µM) gave a cell count of 0.89 ± 0.037.
Then `CC(C(=O)O)c1cccc(Oc2ccccc2)c1` (centres undefined) [Fenoprofen Calcium] (concentration: 25 µM), with 0.314 ± 0.15; and `CC[C@@H]([C@H](C)O)n1ncn(-c2ccc(N3CCN(c4ccc(OC[C@@H]5CO[C@@](Cn6cncn6)(c6ccc(F)cc6F)C5)cc4)CC3)cc2)c1=O` [Posaconazole] (concentration: 25 µM), with 1.016 ± 0.0028.
Consider `COC(=O)C1=C(C)NC(C)=C(C(=O)OCCN(C)Cc2ccccc2)C1c1cccc([N+](=O)[O-])c1` (centres undefined) [Nicardipine·HCl] (concentration: 25 µM), for which the cell count is 0.568 ± 0.034.
